Our source for the survival values is PubChem BioAssay AID463173 (ICCB-Longwood Screening Facility, Harvard Medical School, 2010).

Among all 52,000 compounds or so, about 4,300 (8.3%) were called active. For the sample, actives were picked, then their nearest neighbours and some compounds at random. A number with no mark means an inactive call. No stated cut-off is given here; in the data, active means survival mostly below about 52% (no sharp cut-off); inactive means mostly above about 56%.

This test concerns DeltatarO mutant. Description: growth inhibition of S. aureus wild type versus tarO mutant, primary screen, teichoic acid synthesis inhibitors, RN4220, OD600 (AID 463173). To be noted: OD600, 18 h, stronger effect = lower value, screened at 18.75 µg/mL (by protocol).
In the case of `COc1ccc(N2CCN(CCCNC(=O)c3ccc4nc(N5CCCCC5)sc4c3)CC2)cc1`, the survival was 78%. Regarding `Cc1cc2oc(C(=O)Nc3ccc(S(=O)(=O)N4CCC(C)CC4)cc3)cc(=O)c2cc1C`, the survival is 72%. In the case of `COc1cccc(CNC(=O)c2nnc(Cc3ccc(Cl)cc3)o2)c1`, the survival is 91%. Then `COc1ccc(NC(=O)CSc2nc3c(oc4ccccc43)c(=O)n2-c2ccc(C)c(C)c2)cc1`, with 82%. As for `CCN(C(=O)CCS(=O)(=O)c1ccc2c(c1)CCN2C(C)=O)c1cccc(C(F)(F)F)c1`, the survival was 101%. As to `CCCCN(C)C(=O)Cn1cnc2sc(C)c(S(=O)(=O)N3CCN(c4ccccc4OC)CC3)c2c1=O`, the survival was 70%. As to `Cc1ccc(OCC(=O)Nc2cccc3ccc(C)nc23)c(C)c1`, the survival was 62%.

`Cc1ccccc1CNC(=O)C1CCN(S(=O)(=O)Cc2ccccc2)CC1`: the survival is 75%.

As to `O=S(=O)(Nc1ccc(F)cc1F)c1ccc(-n2cccn2)cc1`, the survival is 70%. `Cc1ccc2nc(-c3ccccc3O)c(Nc3ccccc3C)n2c1`: the survival is 92%. Then `Nc1ccc(N2CCOCC2)c(N)c1`, with 74%; and `CC1=C(C(=O)NCc2cccc(F)c2)C2(CCCCCC2)OC1=O`, with 55%. With `Cc1ccc(C(=O)Nc2ccccc2C(=O)OCc2cc(=O)n3nc(C(C)C)sc3n2)cc1`, the survival was 78%. Then `Cc1ccc(CN2CCCn3nc(C(=O)NC(C)C)cc3C2=O)cc1`, with 0% (active); and `CCOC(=O)c1cc2c(=O)n3ccccc3nc2n(Cc2ccco2)c1=NC(=O)c1cc(C)cc(C)c1`, with 29% (active); and `COc1ccc(CCNS(=O)(=O)c2c(C)nc3sccn3c2=O)cc1OC`, with 64%. For `CCCC12CN3CC(C)(CN(C1)C3c1ccc(CC)cc1)C2=O` (centres undefined), the survival was 87%. As to `COc1ccc(NC(=O)CCS(=O)(=O)c2nc(-c3ccc4c(c3)OCO4)cc(C(F)(F)F)n2)cc1OC`, the survival was 79%.

As to `CCOC(=O)c1c(NC(=O)/C=C/c2ccc(OCC)cc2)sc2c1CCCC2`, the survival was 36% (active).

For `CCCCCNS(=O)(=O)c1ccc(N2CCCCS2(=O)=O)cc1`, the survival was 77%. As to `Cc1cc(NC(=O)OC2CCCC2)ccc1NC(=O)OC1CCCCC1`, the survival is 75%. Then `CCN(CCCNC(=O)c1cc2c(=O)n(CC)c3ccccc3c2s1)Cc1ccccc1`, with 101%; and `O=C(Cn1nc2c(cc1=O)CCCC2)NCc1ccccc1Cl`, with 144%. The value for `Cc1ccc(C(=O)Nc2ccc(S(=O)(=O)N(Cc3ccccc3)c3ccccc3)cc2)cc1` was 65%.
